The source of these data is PubChem BioAssay AID588726 (The Scripps Research Institute Molecular Screening Center, 2011).

In all, about 360,000 compounds went through this assay and about 8,200 (2.3%) were called active. Cut-off read from the data, not from the text of the source: active = inhibition above about 27%; inactive = the rest. The entries come from a sample that favours actives as a whole.

For this assay, the target named is Fructose-bisphosphate aldolase (Mycobacterium tuberculosis (strain ATCC 25618 / H37Rv)) (UniProt P9WQA3). Kind of assay: Mtb FBA enzyme inhibitors, primary screen, biochemical, fluorescence, strain H37Rv (AID 588726).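 Note: 0% = vehicle and 100% = reference inhibitor.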 To be noted: purified M. tuberculosis FBA, fluorescence read-out, at 1 µM, hits give high values.
Fructose-bisphosphate aldolase (Mycobacterium tuberculosis (strain ATCC 25618 / H37Rv)), sequence (P9WQA3 whole entry, looked up): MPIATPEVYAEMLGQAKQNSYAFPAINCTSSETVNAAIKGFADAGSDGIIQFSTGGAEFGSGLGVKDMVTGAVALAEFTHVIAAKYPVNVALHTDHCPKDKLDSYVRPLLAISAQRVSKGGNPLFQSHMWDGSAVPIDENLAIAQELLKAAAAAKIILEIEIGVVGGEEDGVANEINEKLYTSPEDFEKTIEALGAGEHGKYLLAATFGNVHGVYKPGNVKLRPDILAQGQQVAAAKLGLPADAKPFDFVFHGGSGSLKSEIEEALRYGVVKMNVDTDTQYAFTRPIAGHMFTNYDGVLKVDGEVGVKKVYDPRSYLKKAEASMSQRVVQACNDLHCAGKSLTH
Turning to `CC/C(=C\c1ccc(Cl)cc1)c1ccncc1`, the inhibition is -2.63% (inactive).

With `N/C(=N\S(=O)(=O)c1ccc(Cl)cc1)N1CCOCC1`, the inhibition is -1.72% (inactive).

For `COc1ccc(OC)c(CN2C(=O)CCC2(C)C(=O)NC2CCCCCC2)c1` (stereo unspecified), the inhibition was -0.66% (inactive).

Turning to `CCc1n[nH]c(=S)n1/N=C/c1c[nH]c2ccc(Br)cc12`, the inhibition was 4.89% (inactive).

As for `CC(NC(=O)COc1ccc(-c2ccccc2)cc1)C1CCCO1` (stereo unspecified), the inhibition is 0.11% (inactive).

Consider `CSCC[C@H](NC(=O)N1CCn2c1nc1ccccc12)C(=O)NC1CCCCC1`, for which the inhibition is -1.03% (inactive).

Consider `CCO[C@@H]1OC(C(=O)NC2CC2)=C[C@H](C)[C@H]1CCCO`, for which the inhibition was -0.48% (inactive).

Regarding `N#Cc1ccccc1NC(=O)c1cccc(COc2ccc(Cl)cc2Cl)c1`, the inhibition is -1.7% (inactive).

Take `CN(C)c1cc(-c2ccc(F)cc2)oc(=O)c1Cl`: the inhibition is -2.58% (inactive).

On to `COc1ccc(C(C(=O)NC2CCCCC2)N(C(=O)Cc2c[nH]c3ccccc23)c2ccccc2)cc1OC` (stereo unspecified), for which the inhibition was -0.54% (inactive).

Consider `O=C(CN1C(=O)NC2(CCCC2)C1=O)Nc1ccc(F)c(F)c1F`, for which the inhibition is -0.1% (inactive).

For the compound `O=C(CSCc1ccccc1Cl)NNC(=O)c1ccccc1`, the inhibition is -0.9% (inactive).

Regarding `CN(C)C(=O)CCC(=O)N1CCCCC1C(=O)Nc1ccc(Oc2ccccc2F)cc1` (stereo unspecified), the inhibition is -1.93% (inactive).

For `Cc1ccc(S(=O)(=O)NCC(=O)OCC(=O)N2CCc3ccccc32)cc1`, the inhibition is 0.04% (inactive).

Take `CC(=O)N1CC[n+]2c(-c3ccc([N+](=O)[O-])cc3)csc21`: the inhibition is -3.76% (inactive).

For `COc1cc2c(cc1O)C(SC)=NC(C)(C)C2`, the inhibition is 0.86% (inactive).

Turning to `CC1COC2C(O1)N(S(C)(=O)=O)CCN2S(C)(=O)=O` (stereo unspecified), the inhibition is -0.44% (inactive).

Regarding `Cn1ncc2c(N3CCCCC3)nc(NCCCO)nc21`, the inhibition was -2.65% (inactive).

With `CN1OC[C@@H]2CN(C(=O)C(C)(C)C)[C@H](c3ccc(-n4ccnc4)cc3)C[C@@H]21`, the inhibition is 3.11% (inactive).

Consider `N#CCc1c[nH]c2ccc([N+](=O)[O-])cc12`, for which the inhibition is -4.4% (inactive).

As to `O=C(NCCN1CCOCC1)c1cc(Sc2cccc(Cl)c2)nc2ccccc12`, the inhibition is -0.13% (inactive).

On to `CCOc1ccc2nc(NCCNS(=O)(=O)c3ccccc3)c(C#N)cc2c1`, for which the inhibition is 40.1% (active).

With `CCOc1ccc(-c2nnc(-c3ccco3)o2)cc1`, the inhibition is 54% (active).

With `CC1CCCN(C(=O)c2cc(-c3ccco3)nc3ccccc23)C1` (stereo unspecified), the inhibition was 114% (active).

For the compound `Cc1cc(C(C)(C)C)oc1C(=O)N(CC(=O)NC1CCCC1)Cc1ccc(Cl)cc1`, the inhibition is 3.61% (inactive).

For the compound `CC(C)(C)C(=O)CSc1nc2ccccc2o1`, the inhibition was 2.23% (inactive).

As for `COc1ccc(NC2CC(=O)N(C)C2=O)cc1` (stereo unspecified), the inhibition is 1.09% (inactive).

For the compound `Cc1cccc(NC(=O)c2cc(S(=O)(=O)N3CCC4(CC3)OCCO4)ccc2F)c1`, the inhibition was -0.22% (inactive).

As for `Cc1nonc1C1CCCN1C(=O)c1cc(COc2cccc(C(F)(F)F)c2)on1` (stereo unspecified), the inhibition was -1.66% (inactive).

For the compound `CC(C)(C)c1ccc(C(=O)NCCn2c(N)c(C#N)c3nc4ccccc4nc32)cc1`, the inhibition is 144% (active).

Consider `CCn1c(CSc2nc(C)cc(C)n2)nnc1SCC(N)=O`, for which the inhibition is -3.73% (inactive).

As for `N#CC1(C#N)C(C(=O)C23CC4CC(CC(C4)C2)C3)C12CCOCC2` (stereo unspecified), the inhibition was 1.25% (inactive).

Regarding `O=C(NCc1cccnc1)Nc1cccc(NC(=O)NCc2cccnc2)c1F`, the inhibition is 2.23% (inactive).

`COc1ccccc1N(CC(=O)NC1CCCC1)C(=O)C1(C)CC(=O)N=C2C=CC(C)=CN21` (stereo unspecified): the inhibition is 123% (active).

On to `CC1CCCC(NC(=O)c2cc(-c3ccncc3)nc3ccccc23)C1C` (stereo unspecified), for which the inhibition is 4% (inactive).

For `O=S(=O)(/C=C/c1ccccc1)NCCc1ccccn1`, the inhibition is 1.96% (inactive).

On to `COc1ccccc1NC(=O)COC(=O)COc1ccccc1F`, for which the inhibition is -0.62% (inactive).

Regarding `CC1CCCCC1NC(=O)CN1CCC(O)(c2ccc3c(c2)OCO3)CC1` (stereo unspecified), the inhibition was -4.2% (inactive).

`CCOc1ccc(OCC)c(-c2c(=O)n(OCc3ccc(Cl)cc3)c3ccccc3[n+]2[O-])c1`: the inhibition was -1.68% (inactive).

Take `CC(C)NS(=O)(=O)c1ccc(CCC(=O)N2CCOCC2)cc1`: the inhibition is 0.26% (inactive).

Regarding `O=c1c2c(nc3cc(-c4cccc(Cl)c4)[nH]n13)CCCC2`, the inhibition is 3.87% (inactive).

Regarding `C=CCn1c(CCNC(=O)c2ccccc2F)nnc1SCC(=O)Nc1ccc(OC)cc1`, the inhibition was 43.4% (active).

On to `Cc1cc(C)cc(NC(=O)CSc2ccccc2)c1`, for which the inhibition was 70.8% (active).

With `Nc1cccc(-c2cc(-c3ccccc3)nc(-c3cccc(N)c3)n2)c1`, the inhibition was 16.1% (inactive).

For the compound `COc1ccc(S(=O)(=O)N(C)C[C@H]2Oc3c(NC(=O)Nc4ccc5c(c4)OCO5)cccc3C(=O)N([C@H](C)CO)C[C@@H]2C)cc1`, the inhibition was 112% (active).

In the case of `C=Cc1ccc(C(=O)N2CCCC(CCC(=O)N3CCN(c4ccccn4)CC3)C2)cc1` (stereo unspecified), the inhibition was -0.65% (inactive).

On to `Cc1nc2ccc(NC(=S)N3CCC(C)CC3)cc2nc1C`, for which the inhibition was 5.9% (inactive).

`Cc1ccc(-c2ccnc3nc(Sc4ncc(C(F)(F)F)cc4Cl)nn23)cc1`: the inhibition is 25.2% (inactive).

For `FC(F)(F)c1ccccc1Cc1c(-c2ccccc2)nc2c3ccccc3ccn12`, the inhibition is 5.62% (inactive).

Take `O=c1[nH]cnc(O)c1C(c1ccc(F)cc1)c1c(O)nc[nH]c1=O`: the inhibition was 1.39% (inactive).

Consider `Cc1ccsc1C1C(C#N)=C(N)OC2=C1C(=O)CC(C)(C)C2` (stereo unspecified), for which the inhibition is 5.8% (inactive).

For `Cc1ccc(-c2cn3cc(C)ccc3n2)cc1`, the inhibition is 56% (active).

For the compound `CC(C)N1CCC(NC(=O)Nc2ccccc2)CC1`, the inhibition is 0% (inactive).

Consider `Cc1cccc(C(=O)NC(=S)N2CCN(c3ccc([N+](=O)[O-])cc3)CC2)c1`, for which the inhibition was -0.47% (inactive).

Turning to `COc1ccc(C2CC(c3cccs3)=NN2c2ccccc2)cc1` (stereo unspecified), the inhibition was 74% (active).

`C[C@@H]1CN([C@@H](C)CO)C(=O)c2cc(Br)cnc2O[C@@H]1CN(C)C(=O)C1CCCCC1`: the inhibition was -2.01% (inactive).

On to `CC(C)(C)C(=O)CN1C2=NCCN2c2ccccc21`, for which the inhibition is -3.57% (inactive).

Regarding `COc1ccc(-c2nc3cnccn3c2NC2CCCCC2)cc1-c1cccc(Cl)c1`, the inhibition is 24.3% (inactive).

In the case of `CCOC(=O)c1c(-c2ccccc2)oc2ccc(OCC(N)=O)cc12`, the inhibition is 72.7% (active).

Consider `NS(=O)(=O)c1cc2c(cc1Cl)NC(C(Cl)Cl)NS2(=O)=O` (stereo unspecified), for which the inhibition was 2.88% (inactive).

Consider `CCN(CC)c1ncnc2c1ncn2[C@H]1CN(Cc2cccs2)C[C@@H](CO)O1`, for which the inhibition was 1.17% (inactive).

Regarding `CC1(C)Cc2c(C#N)c(SCc3nc4ccccc4[nH]3)nc(N3CCOCC3)c2CO1`, the inhibition was 29.3% (active).

As for `CC1(C)C(=O)CCC2(C)C1=CCC1C2C(=O)CC2(C)C1CCC2(O)C(=O)CO` (stereo unspecified), the inhibition is 1.52% (inactive).

For the compound `CC(C)(C)C(=O)CSc1ccc(S(=O)(=O)N2CCCC2)cn1`, the inhibition is 1.92% (inactive).

In the case of `CCOc1ccccc1C1C(C(=O)OC)=CN(C)C=C1C(=O)OC`, the inhibition is 180% (active).

For the compound `COc1ccc(C(=O)Nc2ccc(C(=O)NCC3CCCO3)cc2)c(OC)c1OC` (stereo unspecified), the inhibition is -1.55% (inactive).

As to `CC(C)N(C(=O)Cn1cc(S(=O)(=O)CC(=O)N2CCOCC2)c2ccccc21)C(C)C`, the inhibition is -1.92% (inactive).

For `O=C(Nn1c(-c2ccc(Cl)cc2)nc2ccccc2c1=O)c1cccnc1Cl`, the inhibition was 15% (inactive).

On to `COc1ccc(N2C(=O)C3CCCN3C2c2cccs2)cc1` (stereo unspecified), for which the inhibition is 1.46% (inactive).

Regarding `COc1ccc(-c2c(-c3cc(OC)cc(OC)c3)n(C)c3ccc(-c4ccn[nH]4)cc23)cc1`, the inhibition was 41.1% (active).

On to `O=C(O)CCN1C(=O)CC2(CCCCC2)C1=O`, for which the inhibition was 1.19% (inactive).

`COCCn1c(=O)[nH]c2cc(C(=O)NCc3cccnc3)ccc2c1=O`: the inhibition is 12.2% (inactive).

For `CC(=O)Nc1ccc(S(=O)(=O)NCCC(=O)N2CCN(c3ccccc3Cl)CC2)cc1`, the inhibition was 3.53% (inactive).

With `CCN1C(=O)CS/C1=N\c1nccs1`, the inhibition was -3.46% (inactive).

As to `COc1ccc(C=C(C#N)C#N)c(CSc2ccccn2)c1`, the inhibition was 1.22% (inactive).

Turning to `COc1ccc2c(CC(=O)OCC(=O)NC(N)=O)coc2c1`, the inhibition is 2.04% (inactive).

Turning to `COC(=O)c1ccc([C@@H](O)[C@H](C)C(=O)CC(=O)OC(C)(C)C)cc1`, the inhibition is 0.55% (inactive).

For the compound `Cc1ccc2nc(-c3ccco3)c(Cc3cccc(Cl)c3)n2c1`, the inhibition is 30.3% (active).

In the case of `CCOc1ccc2c(=O)c(-c3ccc4c(c3)OCCCO4)c(C)oc2c1`, the inhibition was -0.24% (inactive).

On to `CCOc1ccc2nc(C(=O)N3CCCC(C)C3)sc2c1` (stereo unspecified), for which the inhibition is 0.22% (inactive).

Take `COc1cccc(C2CC(c3ccccc3)=NN2S(=O)(=O)c2ccccc2)c1OC` (stereo unspecified): the inhibition was 0.19% (inactive).

For the compound `Cc1cc(Cl)ccc1N1C(=O)CC(SCCC(=O)O)C1=O` (stereo unspecified), the inhibition is 5.32% (inactive).

For `Cc1ccc(NC(=O)C(CC(=O)O)C2CCCO2)c(C)c1` (stereo unspecified), the inhibition was 2.55% (inactive).

In the case of `CC(=O)N1CCN(C(=O)c2cc(-c3ccc(Cl)s3)nc3ccccc23)CC1`, the inhibition was 83.4% (active).

`COc1ccc(-c2cc3nc(NCCOc4ccccc4)ccn3n2)cc1`: the inhibition is 9.7% (inactive).

Turning to `CC(Oc1ccc(F)cc1)C(=O)N1CCN(c2ncccn2)CC1` (stereo unspecified), the inhibition was 1.68% (inactive).

With `O=C(CN1CCN(C2CCS(=O)(=O)C2)CC1)N1N=C(c2ccc(Cl)cc2)CC1c1ccco1` (stereo unspecified), the inhibition is -0.95% (inactive).

For the compound `Cc1cc(C)c2c(n1)nn1c(-n3ccnc3)cc(C)nc21`, the inhibition is 27.6% (active).

Regarding `Cc1coc2cc3oc(=O)c(CCC(=O)O)c(C)c3cc12`, the inhibition is 16.5% (inactive).

As to `CC1(C)OC(=O)C(=CNC(CO)C(=O)O)C(=O)O1` (stereo unspecified), the inhibition is -1.2% (inactive).

`Cc1ccc(CNC(=O)c2ccccc2CCc2ccccc2)cc1`: the inhibition is -1.34% (inactive).
